Measured values as given in PubChem BioAssay.
Values without a mark were called inactive. No rule for the calls is given here.

target: Pantothenate synthetase (Mycobacterium tuberculosis (strain ATCC 25618 / H37Rv)) (UniProt P9WIL5); experiment: Coupled enzyme confirmation of inhibitors against recombinant Mtb PanC (AID 375); details: coupled enzyme assay; at 10 µM, active compounds read high;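 also: 0% = full reaction with vehicle and 100% = no enzyme background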
Sequence (P9WIL5 whole entry, looked up): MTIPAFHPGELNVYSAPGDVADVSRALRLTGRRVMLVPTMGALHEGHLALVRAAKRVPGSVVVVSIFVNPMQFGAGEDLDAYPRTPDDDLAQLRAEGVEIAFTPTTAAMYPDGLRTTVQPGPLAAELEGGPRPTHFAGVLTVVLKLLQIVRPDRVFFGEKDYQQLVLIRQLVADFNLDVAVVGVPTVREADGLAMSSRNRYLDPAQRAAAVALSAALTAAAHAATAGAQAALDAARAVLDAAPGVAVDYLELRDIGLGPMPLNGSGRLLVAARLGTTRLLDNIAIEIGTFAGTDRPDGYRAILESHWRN

Row | Structure (SMILES) | inhibition [%]
1 | COc1ccc(OC)c(C(=O)COC(=O)c2cc(C)oc2C)c1 | 11
2 | COc1ccc(CC(=O)NCc2nnc(SCC(=O)Nc3nccs3)n2-c2ccccc2)cc1 | 0
3 | COc1ccccc1NC1=NC2(CCCC2)N=C(N)N1 | 0
4 | CCOc1ccccc1NC(=O)CSc1nnc2c(CC)c(C)nc(N)n12 | 0
5 | N#CC1=C(N)OC(c2ccccc2)=C(C#N)C1c1ccc2c(c1)OCO2 (stereo not given) | 0
6 | CC1CCCC(C)N1C(=O)COC(=O)c1ccc[nH]c1=O (stereo not given) | 0
7 | CN1CC(=O)N(CC(=O)NCCc2ccc(F)cc2)c2ccccc2C1=O | 0
8 | CCOC(=O)N1CCC(N2C(=O)c3ccccc3C2Nc2cccnc2)CC1 (stereo not given) | 4
9 | CCCOc1ccc(N2CC(C(=O)Nc3ccc4c(c3)OCO4)CC2=O)cc1 (stereo not given) | 6
10 | Cn1c(=O)c2ncn(CC(=O)NCCOc3ccccc3)c2n(C)c1=O | 0
11 | Nn1c(SCc2csc(-c3ccccc3)n2)nnc1-c1cccs1 | 0
12 | O=C(NCCC1=CCCCC1)C1CCN(S(=O)(=O)c2cnc[nH]2)CC1 | 2
13 | O=C1CC(c2ccccc2)CC(O)=C1C=NCCN1CCOCC1 (stereo not given) | 5
14 | Cc1ccc2nc(SCC(=O)NCc3ccco3)c(C#N)cc2c1 | 0
15 | CCC(=O)O[C@]1(C(=O)CCl)[C@@H](C)C[C@H]2[C@@H]3CCC4=CC(=O)C=C[C@]4(C)[C@@]3(F)[C@@H](O)C[C@@]21C | 0
16 | Cc1ccc(C)c(N2CCN(C(=O)c3cc4ccccn4n3)CC2)c1 | 0
17 | CCCn1cnc2c(c1=O)c1nc3ccccc3nc1n2Cc1ccccc1OC | 0
18 | COC(=O)c1ccc(-c2ccc(CNCC(O)c3ccccc3)o2)cc1 (stereo not given) | 1
19 | Cc1ccccc1-n1c(SCc2c(C)noc2C)nnc1-c1ccncc1 | 0
20 | CCC(CC)n1[nH]c(=O)c2c(C)cc(C)nc21 | 3

Row | Structure (SMILES) | inhibition [%]
21 | COC(=O)c1ccc(-c2ccco2)n1Cc1nc(-c2ccc(OC)c(OC)c2)oc1C | 2
22 | Cn1c(=O)[nH]c(=O)c2c1nc(Br)n2CCCSc1nc2ccccc2o1 | 0
23 | COc1ccc(C2(C(=O)N3CCCC3)CCOCC2)cc1OC | 6
24 | COc1ccc(CNc2nc3nc(C)c(Cl)c(C)n3n2)cc1OC | 6
25 | Cn1c([N+](=O)[O-])cnc1COC(N)=O | 0
26 | C=C(C)CSc1nnc(-c2cccc(S(=O)(=O)N(C)C)c2)n1-c1cc(OC)ccc1OC | 1
27 | Cc1ccccc1-c1nc(CS(=O)(=O)CC(=O)NCc2ccc3c(c2)OCO3)c(C)o1 | 6
28 | O=S(=O)(NCC1CCCO1)c1ccc2c(c1)OCCO2 (stereo not given) | 0
29 | O=C(Nc1ccc2c(c1)OCCO2)C1CCN(C(=O)c2ccc(F)cc2)CC1 | 0
30 | Cc1ccc(NC(=O)CC2Nc3ccccc3NC2=O)cc1Cl (stereo not given) | 0
31 | O=C(Nc1ccc(OC(=O)c2ccco2)cc1)c1ccco1 | 7
32 | Cc1cnn(C(=S)NCc2ccco2)c1 | 0
33 | NC(=O)SCC(=O)Nc1cccc(Cl)c1 | 1
34 | C#CCNc1c(C)c(C)nc2ncnn12 | 4
35 | O=C(Nc1ccccc1-c1ccccc1)NC1CCN(C(=O)N2CCOCC2)CC1 | 0
36 | CCOC(=O)N1CCC(n2c(SCC(=O)NCc3ccco3)nc3ccsc3c2=O)CC1 | 0
37 | COc1cccc(CNC(=O)C2CCN(S(=O)(=O)c3ccc(F)cc3)CC2)c1 | 8
38 | CCOc1cc2[nH]c(=O)n(CCCCC(=O)N3CCCCCC3)c(=O)c2cc1OCC | 2
39 | CC1CCc2nn(CC(=O)N3CCN(C(=O)c4ccco4)CC3)cc2C1 (stereo not given) | 10
40 | CN(CC(=O)N1CCCc2c1c(=O)oc1ccc(O)cc21)Cc1ccccc1 | 0
